Compounds with a hit are over-represented: about 9.4% of the library has one in this group of screens.
Pf growth 48h: inhibits P. falciparum growth in the first generation, 48 h. 310,000 tested, 5.9% active. P. falciparum luciferase growth in erythrocytes, 48 h. Potency, µM (top dose mostly 28.7 µM), hits mostly inhibitors
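Growth was read as firefly luciferase luminescence after a 48 h, 37 C, 5% CO2 exposure of compounds to reporter-bearing P. falciparum cultures (0.1% parasitemia, 2% hematocrit final) in Albumax-supplemented RPMI 1640.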
SARS PLpro yeast: blocks SARS-CoV papain-like protease in a yeast assay; S. cerevisiae expressing SARS-CoV PLpro, growth rescue; 330,000 tested, 0.19% active; Potency, µM (titrated, usually from 32.9 µM), usual class: activators; calls by dose curve; further: nearly all actives have a fitted effect of over 55% in size
AMA1 RON2 block: inhibitors of Plasmodium falciparum AMA1-RON2 interaction. 360,000 tested, 0.2% active. AID 720542. Potency, µM (series often up to 58.2 µM), hits mostly inhibitors. AlphaScreen AMA1-biotinylated RON2 peptide binding; further: nearly all actives have a fitted effect of over 45% in size
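AMA1 (3D7) with his tag at 25 nM final met compounds first, then biotinylated RON2 peptide at 25 nM; detection used donor plus acceptor beads, 10 µg/mL apiece, read by AlphaScreen after 30 min at room temperature.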
Pf growth 96h: P. falciparum growth inhibition at 96 hour, primary screen for plastid delayed-death inhibitors | P. falciparum luciferase reporter growth, 96 h | Potency, µM (top dose mostly 28.7 µM), actives largely listed as inhibitors | AID 504834 | 320,000 tested, 6.9% active
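Two parasite generations (96 h, 37 C, 5% CO2) of compound exposure in infected erythrocytes (0.05% parasitemia, 2% hematocrit). Luciferase-reporter P. falciparum; decreased luminescence indicates inhibited growth, aimed at apicoplast-acting delayed death.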
Each line names hits and unclear results; the compound was inactive in the other large screens. Unless noted, the call rests on the fitted dose curve; in most records, active means well fitted curve in the direction sought with a large enough effect; inconclusive means small, poorly fitted or top-dose-only effect, or another doubt; inactive means no such curve, though single readings can be large; an effect the other way counts as inactive or inconclusive.

O=C(NCCc1ccccc1)c1cnc2ccccn2c1=O	none
COC(=O)[C@H](C)NC(=O)NCc1ccc(S(N)(=O)=O)cc1	none
COc1ccc(C2CC(c3ccccc3O)=NN2C(=O)c2ccccc2)cc1OC (stereo not drawn)	Pf growth 48h 6.57µM, Pf growth 96h 4.15µM
Cc1cccc(N(CC(=O)O)CC(=O)O)c1	AMA1 RON2 block inconclusive, Pf growth 96h 13µM
COc1ccc([C@H]2CC(=O)C=C(c3ccccc3Oc3ccccc3)C2)cc1	Pf growth 48h 10µM, Pf growth 96h inconclusive
COC(=O)c1oc2ccc(Br)cc2c1NC(=O)CCCN1C(=O)c2ccccc2C1=O	none
CCOc1ccccc1NC(=O)/C=C/c1ccc(S(=O)(=O)N2CCOCC2)cc1	Pf growth 48h 4.7µM, Pf growth 96h 4.7µM
O=C(CSc1cccc[n+]1[O-])C12CC3CC(CC(C3)C1)C2	Pf growth 96h 4.1µM
O=C(NCc1cccnc1)c1ccc2c(c1)OCO2	Pf growth 96h 9.3µM
Cc1cccc(Cn2cnc3c(nnn3Cc3ccc(Cl)cc3)c2=O)c1	Pf growth 48h inconclusive, Pf growth 96h 4.1µM
COc1ccc(OC)c(N=c2oc3cc(O)ccc3cc2C(N)=O)c1	Pf growth 96h 13µM
O=C1CC(N2CCN(C(c3ccccc3)c3ccccc3)CC2)C(=O)N1Cc1ccc(N2CCCC2=O)cc1 (stereo not drawn)	Pf growth 48h 9.3µM, Pf growth 96h 15µM
CC1CN(S(=O)(=O)c2cc(C(=O)NCCCN3CCCC3=O)ccc2Cl)CC(C)O1 (stereo not drawn)	none (no result: Pf growth 48h, Pf growth 96h)
Cc1ccc(C)c(NC(=O)CN(C)C(=O)c2ccccc2OCc2ccc(Cl)cc2)c1	Pf growth 48h inconclusive, Pf growth 96h inconclusive
COC(=O)c1ccc(C)c(NC(=O)CCn2[nH]c(=O)ccc2=O)c1	none (no result: Pf growth 48h, Pf growth 96h)
N#Cc1ccc(NC(=O)Cn2cnc(S(=O)(=O)N3CCCCC3)c2)cc1	Pf growth 96h inconclusive
C[C@@H]1CCCCO[C@H](CN(C)Cc2ccc3c(c2)OCO3)[C@@H](C)CN([C@H](C)CO)C(=O)c2cc(NC(=O)c3ccccc3)ccc2O1	none (no result: Pf growth 48h, SARS PLpro yeast, Pf growth 96h)
CC1(CO)COC2(OC1)C(=O)Nc1ccccc12 (stereo not drawn)	Pf growth 96h inconclusive
COc1ccc(-c2cc(C(F)(F)F)n3nc(C(=O)NCCCN4CCOCC4)cc3n2)cc1	Pf growth 96h inconclusive
Cc1ccc(N2C(=O)CC(N(CCc3ccccc3)C(=S)Nc3ccc(N(C)C)cc3)C2=O)cc1 (stereo not drawn)	Pf growth 48h 11.7µM, Pf growth 96h inconclusive
O=C(CO/N=C/c1ccccc1OC(F)F)NCc1cccs1	none
COc1ccccc1-n1c(SCC(=O)O)nc2c(sc(=S)n2-c2ccccc2C)c1=O	none
COc1ccc(-n2nc(C(=O)NCC(=O)N3CCOCC3)c3ccccc3c2=O)cc1Cl	Pf growth 96h inconclusive
Cc1nc2c(C(=O)NCc3ccco3)cnn2c(C)c1Cc1ccc(F)cc1Cl	Pf growth 48h inconclusive
O=C(Nc1cnc2ccccn2c1=O)c1ccc(F)cc1	Pf growth 96h 13.1µM
CCOC(=O)c1c(NC(=S)Nc2ccc(OCC)cc2)sc2c1CCN(C)C2	Pf growth 48h 8.28µM, Pf growth 96h 3.7µM
CCc1ccc(NC(=S)NC2CC3CCCC(C2)N3Cc2ccccc2)cc1 (stereo not drawn)	Pf growth 48h 6.6µM, Pf growth 96h inconclusive
Cc1csc(C(C)NC(=O)c2ccc(OC3CCN(CCc4ccccc4)CC3)cc2)n1 (stereo not drawn)	Pf growth 48h 10µM
CCC(C)(C)C1CCC(NC(=O)c2ccc(S(=O)(=O)N3CCOCC3)cc2)CC1 (stereo not drawn)	Pf growth 48h 10µM, Pf growth 96h 15µM
CCOC(=O)c1nonc1NC(C)=O	none
CCCCCCSc1cc(-c2nc3ccc(C)cn3c2NCc2ccccc2)ccc1OC	Pf growth 48h 4.1µM, Pf growth 96h 10µM
CC1=C(C(=O)N2CCCCCC2)C2(CCC(C)CC2)OC1=O (stereo not drawn)	Pf growth 96h inconclusive
CCOC(=O)C1CCN(C(=O)Cn2cnc3sc(C)c(S(=O)(=O)N4CCC(C)CC4)c3c2=O)CC1	Pf growth 48h 4.1µM
Cc1cc(C)c(C(=O)CN2C(=O)NC3(CCCCC3)C2=O)cc1C	none
O=S1c2ccccc2-c2ccccc21	none (no result: Pf growth 48h, SARS PLpro yeast, Pf growth 96h)
COc1ccc(-c2nc3c(c4nnc(SC(C)C(=O)Nc5ccccc5)n24)COC(C)(C)C3)cc1 (stereo not drawn)	Pf growth 48h inconclusive, SARS PLpro yeast inconclusive, Pf growth 96h inconclusive
CC(C)CN1C(=O)c2ccc(NC(=O)c3cccs3)cc2C1=O	Pf growth 48h 8.3µM (no result: Pf growth 96h)
O=C(O)/C=C/c1ccc(S(=O)(=O)Nc2cccnc2)cc1	Pf growth 48h inconclusive
Cc1cc(C)n(CC(O)COc2cccc(OCC(O)Cn3nc(C)cc3C)c2)n1 (stereo not drawn)	SARS PLpro yeast inconclusive
CC#CC[N+](C)(C)CCCCCCCCCC	Pf growth 48h 0.74µM, Pf growth 96h inconclusive

Screens from PubChem BioAssay.
